From PubChem BioAssay
Sampled rows, rich in hits. Any-hit rate of the full collection: about 3.1%.
Tau fibril FP: blocks human tau fibril formation measured by polarization; K18 P301L tau heparin fibrillization, Alexa594 FP, 6 h; Potency, µM (titrated, usually from 57.7 µM), for inactives: at the top dose activity, negative = inhibition, usual class: inhibitors; 280,000 tested, 0.39% active; AID 1468; note: nearly all actives have a fitted effect of over 55% in size
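K18 P301L tau (15 uM unlabeled/0.24 uM Alexa 594-labeled, final) + compound + heparin 20 uM final; 100 mM NaOAc pH 7; 6 hr 37 C; ThT 30 uM final added, 1 hr RT; FP ex 555/em 632 nm.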
Tau fluor counter: counter-screen for tau fibril formation inhibitors. 280,000 tested, 0.93% active. tau K18 P301L Alexa594 fluorescence, heparin fibrillization. Potency, µM (series often up to 57.7 µM), inactives show at the highest dose activity change, negative = decrease; note: nearly all actives have a fitted effect of over 55% in size
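Human tau K18 P301L (15 uM unlabeled, 0.24 uM Alexa 594-labeled) in 100 mM sodium acetate pH 7 with 20 uM heparin, 6 hr at 37 C. ThT 30 uM added, 1 hr ambient; Alexa 594 FP and total fluorescence read at 555/632 nm.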
Tau fibril ThT: inhibitors of human tau fibril formation, thioflavin T binding. P10636. recombinant tau K18 P301L (four-repeat tau fragment), heparin-induced fibrillization, ThT fluorescence. Potency, µM (top dose mostly 57.4 µM), for the others: at the top dose activity, negative = inhibition, usual class: inhibitors. 270,000 tested, 2.1% active; note: nearly all actives have a fitted effect of over 55% in size
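Tau K18 P301L fragment (15 uM unlabeled plus 0.24 uM Alexa 594-labeled) in 100 mM sodium acetate pH 7 with compound, fibrillization induced by 20 uM heparin for 6 hr at 37 C. Thioflavin T (30 uM) added, fluorescence read after 1 hr (ex 450, em 510 nm).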
TRb-SRC2 inh: inhibitors of human thyroid hormone receptor beta-SRC2 interaction | P10828 | TRbeta-SRC2 peptide binding, fluorescence polarization; receptor liganded with 1 µM T3 | Potency, µM (top dose mostly 106 µM), for the others: at the top dose activity change, negative = inhibition, hits mostly inhibitors | 280,000 tested, 0.065% active;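 note: plate controls were bound peptide for no effect and peptide without receptor for full effect; nearly all actives have a fitted effect of over 50% in size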
Target sequence (P10828 whole entry, looked up): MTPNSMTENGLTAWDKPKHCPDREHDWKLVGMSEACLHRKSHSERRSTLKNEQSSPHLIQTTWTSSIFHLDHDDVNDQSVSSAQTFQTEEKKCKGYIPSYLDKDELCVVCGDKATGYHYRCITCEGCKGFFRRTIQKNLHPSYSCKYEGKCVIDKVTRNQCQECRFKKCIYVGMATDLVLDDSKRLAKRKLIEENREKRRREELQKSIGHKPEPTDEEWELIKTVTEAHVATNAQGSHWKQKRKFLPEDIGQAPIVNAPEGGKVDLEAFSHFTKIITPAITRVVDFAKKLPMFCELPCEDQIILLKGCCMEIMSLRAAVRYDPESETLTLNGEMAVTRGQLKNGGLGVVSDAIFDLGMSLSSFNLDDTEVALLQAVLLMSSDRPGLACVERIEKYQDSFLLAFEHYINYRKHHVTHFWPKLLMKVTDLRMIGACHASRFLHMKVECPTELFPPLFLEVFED
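TRb LBD 0.6 uM + Texas Red SRC2 peptide 20 nM, 1 uM T3, Tris buffer w/ 5% DMSO; compound pinned, 5 h RT; FP read ex 555/em 632; normalized to unbound and bound controls.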
TR SRC2 fluor cs: Texas Red fluorescence interference in TRb-SRC2 counter-screen; TRb/SRC2 Texas Red total fluorescence interference; Potency, µM (series often up to 106 µM), for the others: at the top dose fluorescence change, negative = quenching; 280,000 tested, 0.29% active; active = well fitted curve in either direction with a large enough effect; inconclusive = small, poorly fitted or top-dose-only effect
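Human TRβ ligand-binding domain (0.6 uM) and Texas Red SRC2 peptide (20 nM) in Tris buffer with 1 uM T3 and 5% DMSO were incubated with pinned compound for 5 hr at ambient temperature. Total fluorescence was computed as S + 2P (555/632 nm).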
* = called active by the depositor; ? = inconclusive; . = not tested or not shown; [ ] = another dose, or the depositor's remark. Unless noted, calls come from the whole dose curve; as a rule, active = well fitted curve in the direction sought with a large enough effect; inconclusive = small, poorly fitted or top-dose-only effect, or another doubt; inactive = no such curve, though single readings can be large; an effect the other way counts as inactive or inconclusive. Unless noted, % is set by controls: 0 for no effect and ±100 for the full control effect; potency is the fitted concentration of half-maximal effect.

SMILES | Tau fibril FP | Tau fluor counter | Tau fibril ThT | TRb-SRC2 inh | TR SRC2 fluor cs
CCOc1cc(/C=N/Nc2ccc(C(=O)O)cc2)ccc1OC(=O)c1ccccc1C | ? | 0.71µM*[quencher] | . | 0% | -4%
Cc1ccc(CNC(=O)CCCN2C(=O)c3cccnc3Oc3ccc(Cl)cc32)cc1 | 3% | -2% | 2% | -9% | 18µM*[quencher]
COc1ccccc1-c1cn[nH]c1-c1ccc(OCc2ccccc2)cc1O | ? | 11µM*[quencher] | -13% | 5% | 3%
CN1CCN(Cc2c(O)ccc3occ(C(=O)c4ccccc4)c23)CC1 | 14% | 2% | -11% | 7% | -2%
COc1cc2c(cc1OC)C(c1c[nH]c3ccccc13)NCC2 (configuration not stated) | -2% | -18% | -9% | 3% | -1%
COc1ccc(C(=O)C2CCCN(C(=O)c3cc(C(C)C)no3)C2)cc1F (configuration not stated) | -9% | -7% | -1% | -3% | -7%
O=C(Cn1c(=O)n(Cc2ccc(C(=O)NCc3ccccc3Cl)cc2)c(=O)c2ccccc21)Nc1ccc(F)c(Cl)c1 | 14µM* | -17% | -2% | -2% | 0%
COC(=O)[C@H](CCSC)NC(=O)C/C=C\[C@@H](C)CO | -1%[11.6 µM] | -5%[11.6 µM] | -9%[11.5 µM] | 2%[11.2 µM] | -1%[11.2 µM]
CCOC(=O)CSc1nc2cc3c(cc2c(=O)n1Cc1ccc(C(=O)NCCc2ccc(OC)c(OC)c2)cc1)OCO3 | 1% | -17% | -3% | 1% | 0%
O=c1[nH]c(/C=C2\C=Nc3ccccc32)c(O)n1Cc1ccccc1F | 0% | 7.9µM*[quencher] | ? | -3% | -8%
COc1cc(OC)c(C2CC(=O)N3CN(c4ccc(C)cc4)CSC3=C2C#N)cc1OC (configuration not stated) | ? | -28% | 28µM* | 3% | 1%
CCCc1cc(=O)c2ccc(OC/C(C)=N/O)cc2o1 | -3% | -9% | -8% | 4% | -2%
O=C(O)c1cccc(N/N=C/c2cc(Br)cc(Br)c2O)c1 | ? | 18µM*[quencher] | 11µM* | -4% | -18%
COc1ccc(-n2ccnc2SCC(=O)NCc2ccco2)c(OC)c1 | -4% | -3% | -13% | 0% | 0%
COc1ccc2c(c1)CCc1sc(NC(=O)c3ccco3)nc1-2 | -6% | 14µM*[quencher] | 13µM* | 0% | -7%
COC(=O)CCSCCC(=O)OC | . | . | . | -2%[201 µM] | 3%[201 µM]
CCCN(C(=O)Cn1cnc2onc(-c3ccc(F)cc3)c2c1=O)c1cccc(Cl)c1 | -14% | -11% | 6% | -16% | 178µM*[quencher]
COc1cc(C2CC(=O)N(c3ccc(C)c(Cl)c3)C3=C2C(=O)OC3)cc(OC)c1OC (configuration not stated) | -1% | -12% | -9% | -2% | -29%
Cc1ccccc1-c1noc(CSc2nnc(Cc3ccccc3)n2-c2ccc(F)cc2)n1 | -4% | -23% | ? | 1% | -23%
O=c1cc(-c2cc(O)c(O)c([C@@H]3O[C@H](CO)[C@@H](O)[C@H](O)[C@H]3O)c2)oc2cc(O[C@@H]3O[C@H](CO)[C@@H](O)[C@H](O)[C@H]3O)cc(O)c12 | . | . | . | -2% | -21%
N=C1/C(=C\c2ccc(-c3cc(Cl)cc(Cl)c3)o2)C(=O)N=C2SC=C(c3ccccc3)N12 | 5% | -25% | 4µM* | -7% | 0%
COc1ccc(CNC(=O)Cn2nc3c(cc2=O)CCCC3)cc1 | 8% | -5% | -3% | -1% | -1%
O=C(O)c1ccc(-c2nc(-c3ccc(Cl)c(Cl)c3)cs2)cc1 | -6% | -11% | -8% | 2% | -4%
O=C(N/N=C/c1ccc([N+](=O)[O-])o1)C(O)c1ccccc1 (configuration not stated) | 0% | -7% | . | -1% | 3%
CC(C)(C)OC(=O)N1CCC(c2c(C(=O)NCc3ccccc3)cnn2-c2cccc(F)c2)CC1 | 4% | -17% | -11% | 5% | -1%
CCNc1nc(NC(C)CC)nc(OC)n1 (configuration not stated) | . | . | . | 0%[201 µM] | 0%[201 µM]
Cc1ccc(/C=C2\SC(=S)N(C3CCS(=O)(=O)C3)C2=O)cc1 (configuration not stated) | ? | -16% | ? | -6% | 0%
Cc1ccc(CNC(=O)c2cc(=O)c3cc(C)cc(C)c3o2)cc1 | ? | -18% | -11% | -14% | 4µM*[quencher]
COc1ccc(S(=O)(=O)n2nc(-c3ccc(Cl)cc3)cc2N)cc1OC | -12% | 16µM*[quencher] | -14% | -7% | -4%
CC(=O)Nc1ccc(NC(=O)CCCc2c[nH]c3ccccc23)cc1 | 9% | -8% | ? | 2% | -3%
